# Bioassay records (PubChem)
# Only some compounds are listed: those with a hit (about 1.8% of all), similar ones and a draw of the others.
# Rtt109 Vps75: blocks Candida albicans Rtt109/Vps75 acetyltransferase activity. inhibition, % at 34.9 µM. 330,000 tested, 0.16% active. purified Rtt109/Vps75, ThioGlo CoA-SH fluorescence, 4 h. Q5AAJ8;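 active means inhibition of at least 50% in every replicate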
# Target sequence (Q5AAJ8 whole entry, looked up): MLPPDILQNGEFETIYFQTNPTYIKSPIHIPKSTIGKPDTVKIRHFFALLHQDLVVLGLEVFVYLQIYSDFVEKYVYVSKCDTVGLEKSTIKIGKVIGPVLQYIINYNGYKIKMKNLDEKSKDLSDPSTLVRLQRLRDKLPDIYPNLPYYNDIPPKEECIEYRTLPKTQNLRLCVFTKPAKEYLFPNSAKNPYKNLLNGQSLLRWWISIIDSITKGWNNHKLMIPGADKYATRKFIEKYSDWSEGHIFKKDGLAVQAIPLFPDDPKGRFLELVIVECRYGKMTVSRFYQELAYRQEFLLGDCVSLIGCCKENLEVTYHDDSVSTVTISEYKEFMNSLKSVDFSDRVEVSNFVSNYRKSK
# NOD2-RIPK2 inh: NOD2-RIPK2 protein interaction inhibition. inhibition, % at 4.98 µM. CHO BLA complementation NOD2-RIPK2, CCF4 ratio. O43353. 360,000 tested, 0.38% active; in the data active means inhibition above about 21%;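 further: 0% = vehicle only and 100% = reference blocker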
# TLR9-MyD88 block: inhibitors of human TLR9-MyD88 binding; Q9NR96+Q99836; CHO BLA complementation TLR9-MyD88, CCF4 FRET ratio; inhibition, % at 4.98 µM; 340,000 tested, 0.21% active; AID 504734;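 active means inhibition above the mean over all tested compounds plus 3 SD, cut at about 21% in these data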;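 further: 0% = DMSO only wells and 100% = clavulanate BLA inhibitor control wells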
# TLR4 MyD88 comp: inhibitors of human TLR4-MyD88 binding. 200,000 tested, 0.18% active. inhibition, % at 8.4 µM. HeLa CL3-4 TLR4/MyD88 BLA complementation, FRET ratio. AID 861. O00206+Q99836; in the data active means inhibition above about 25%;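 further: 0% = vehicle and 100% = reference inhibitor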
# LANA-H2B inh: blocks KSHV LANA binding to histone H2A/H2B. cell-free LANA-H2A/H2B peptide, fluorescence polarization. inhibition, % (no concentration beside the values). 320,000 tested, 0.6% active. AID 2629; in the data active means inhibition mostly above about 10%, no sharp cut-off; inactive means mostly below about 6.7%
# m5-HT2A agonist: agonists of mouse serotonin 5-HT2A receptor (HTR2A). activation, % at 7.6 µM. CHO-K1 mHTR2A beta-arrestin complementation, luminescence; percent of 30 µM serotonin response. P35363. 360,000 tested, 0.66% active;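 active means activation above a run cutoff, the mean activation of all tested compounds plus 3 SD, cut at about 14% in these data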;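 further: 0% = plate median of compound wells and 100% = 30 µM serotonin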
# OPRM1 ag: OPRM1 agonism in mouse HTR2A counterscreen; shares compounds with m5-HT2A agonist; U2OS OPRM1 beta-arrestin PathHunter, luminescence; DMSO 0%, DAMGO 9.3 µM 100%; activation, % at 9.3 µM; 2,300 tested, 5.3% active; AID 624380;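 active means mean activation above the mean of DMSO-only wells plus 3 SD, cut at about 0.5% in these data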
# m5-HT2A ag conf: mouse HTR2A agonism confirmed; shares compounds with m5-HT2A agonist; CHO-K1 PathHunter beta-arrestin recruitment, luminescence; DMSO 0%, 30 µM serotonin 100%; activation, % at 7.6 µM; 2,300 tested, 19% active;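 active means mean activation across triplicates above the hit threshold derived in the original primary screen, cut at about 15% in these data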
# Active calls of the source: *; . = no result given.
SMILES,Rtt109 Vps75,NOD2-RIPK2 inh,TLR9-MyD88 block,TLR4 MyD88 comp,LANA-H2B inh,m5-HT2A agonist,OPRM1 ag,m5-HT2A ag conf
O=C(NS(=O)(=O)c1ccc(Cl)cc1)c1ccccc1,-7,-5,-10,-3,-2,15*,0,0
NC(N)=NC(=O)Cc1c(Cl)cccc1Cl,3,-7,-1,6,-3,30*,-1,40*
COc1ccc(S(=O)(=O)NCc2csc(-c3cccnc3)n2)cc1,-4,0,-7,-5,2,17*,-1,-4
O=C(NC1CCCC1)C1c2ccccc2OCC(=O)N1CCCN1CCOCC1 (stereo unspecified),.,-8,.,.,.,4,.,.
Cc1cccc(S(=O)Cc2ccc(C(=O)N3CCOCC3)o2)c1 (stereo unspecified),-2,-5,2,.,-4,-7,.,.
CCOC(=O)N1CCN(Cc2ccc3c(c2)OCO3)CC1,5,-1,-2,.,-2,37*,-1,107*
CCC(C)[C@H](NC(=O)N1CC(=O)Nc2ccccc21)C(=O)N[C@@H](C(=O)O)c1ccccc1 (stereo partly specified),15,-10,-11,.,0,3,.,.
COc1cc(NC(=O)CNC(=O)Cn2cnc3sc(C)c(C)c3c2=O)cc(OC)c1OC,.,-4,1,.,.,0,.,.
Cc1nc(CN2C(=O)C3(CCC3)ON=C2c2cccc(Cl)c2)cs1,.,-2,.,.,.,-3,.,.
CCC(C)Sc1cccc(-c2nc3ccc(C)cn3c2NC2CCCCC2)c1 (stereo unspecified),-4,-9,1,.,1,-5,.,.
COc1ccc(C)cc1NC(=O)c1cc(C2CC2)nc2c1c(C)nn2C1CCS(=O)(=O)C1 (stereo unspecified),4,-23,-7,.,.,5,.,.
COC(=O)c1c(-c2ccccc2)oc2c1C(OCCO)CCC2 (stereo unspecified),.,3,.,.,.,-2,.,.
Cc1cc(Cl)cc(C)c1OCCNCc1ccccc1,3,2,5,.,3,21*,0,11
CCOC(=O)c1c2c(n(C)c1C)C(=O)C(=O)c1ccc(Br)cc1-2,-5,4,8,-13,1,-2,.,.
CCC1(CC)C(=O)NC(=S)N=C1N,4,-3,5,.,.,21*,0,1
COc1ccc(NC(=O)C2(C)Cc3c(-c4cccc(C(N)=O)c4)ccnc3O2)cn1 (stereo unspecified),.,-5,.,.,.,14,.,.
Cc1c(C(=O)N2CCN(Cc3ccc4c(c3)OCO4)CC2)sc2ncnc(N3CCN(c4ccccc4F)CC3)c12,0,9,-4,.,-9,25*,0,36*
Cc1cc(C=O)sc1[B-](F)(F)F,-3,-6,4,.,.,15*,0,10
O=C(Nc1ccc(F)cc1)C(c1cc2ccccc2o1)N1CCN(CC(=O)N2CCCC2)CC1 (stereo unspecified),.,-4,.,.,.,27*,-1,-5
COCCNCC(=O)N1CCCCCC1,0,-12,-1,10,-3,17*,-1,-2
Cc1ccc(F)cc1C(=O)N1CCCCC1c1cc(C(=O)Nc2ccccc2)no1 (stereo unspecified),.,-6,.,.,.,-4,.,.
CCCCn1c(N)c(N(CCC(C)C)C(=O)c2ccc(C)c(S(=O)(=O)N3CCOCC3)c2)c(=O)[nH]c1=O,-1,-1,-11,.,-3,-7,.,.
C[C@H](CO)N1C[C@H](C)[C@H](CN(C)Cc2ccc(-c3ccccc3)cc2)Oc2ccc(NS(=O)(=O)c3ccccc3)cc2CC1=O,1,-1,1,.,-1,16*,0,28*
CCCCNC(=O)C(=O)Nc1cc2c3c(c1)CCC(=O)N3CCC2,25,-10,-4,.,-5,15*,-1,-4
CCCCn1c(N)c(N(CCOC)C(=O)c2cc3c(s2)CCC(C)C3)c(=O)[nH]c1=O (stereo unspecified),-5,8,-3,.,-1,15*,-1,-1
SMILES,Rtt109 Vps75,NOD2-RIPK2 inh,TLR9-MyD88 block,TLR4 MyD88 comp,LANA-H2B inh,m5-HT2A agonist,OPRM1 ag,m5-HT2A ag conf
Cc1cccc(/C=C2\Oc3cc(OS(C)(=O)=O)ccc3C2=O)c1,2,-6,-8,5,-4,4,.,.
Cc1nnsc1C(=O)NC1CCCc2c1cnn2-c1ccc(C(C)(C)C)cc1 (stereo unspecified),17,-3,-8,.,0,14*,0,2
Cn1nc2c3cc(F)ccc3n(Cc3ccc(F)cc3)cc-2c1=O,.,-6,9,.,-1,-2,.,.
O=C(N=C1SC2CS(=O)(=O)CC2N1Cc1ccccc1Cl)C1CC1 (stereo unspecified),-2,14,7,.,10,-4,.,.
COC(=O)[C@H]1C[C@H](OC(=O)Nc2c(C)noc2C)[C@@]2(O)CN(S(=O)(=O)c3ccc(C)cc3)CC2[C@H]1C(=O)OC (stereo partly specified),.,4,5,.,.,16*,0,-2
O=C(NC1(C(F)(F)F)NC(=O)N(c2ccc(F)cc2)C1=O)c1cccs1 (stereo unspecified),-25,9,-7,-1,5,18*,0,-4
O=C(O)C1CSC(c2ccc3c(c2)OCO3)N1 (stereo unspecified),21,-6,0,.,22*,16*,-1,-5
CC(C)N1CC(C(=O)Nc2cccc([N+](=O)[O-])c2)CC1=O (stereo unspecified),-6,-5,-2,.,4,7,.,.
O=C(CSc1n[nH]c(=O)n1C1CC1)NCc1ccccc1,-7,-14,0,.,-5,15*,-1,-3
COCCN(Cc1ccccc1)C(=O)c1cc(-c2ccc(OC)c(OC)c2)nc2ccccc12,-2,-1,-1,.,-7,17*,-1,-1
CN1C(=O)NC(c2ccc(O)cc2)C2=C1CN(c1ccc(O)cc1)C2=O (stereo unspecified),-1,-6,3,18,3,20*,-1,-4
CC1(c2nnnn2C2CCCCC2)CCC(=O)N1Cc1ccc2c(c1)OCO2 (stereo unspecified),.,-7,.,.,.,-1,.,.
N#Cc1ccc(Sc2ccccn2)c([N+](=O)[O-])c1,-13,-2,-1,.,3,15*,0,-4
CN(C)Cc1c(C(C)(C)O)[nH]c2ccc(C(F)(F)F)cc12,-5,6,-2,.,-3,23*,-1,20*
O=C(CN1CCN(S(=O)(=O)c2cc(C(F)(F)F)ccc2Cl)CC1)N1CCc2ccccc2C1,8,4,1,.,1,-4,.,.
